Among the data in PubChem BioAssay (EPA / NIEHS) are outcome and AC50 values, retold here.

Activity calls are given as the source filed them. Rule for the calls: active = hit-call score of the fitted dose curve at least 0.9, where 1 is the maximum; inactive = score below 0.9.

What is called AC50 is the concentration at which the activity in the assay is half-maximal.

This assay is described as follows: ATG_CRE_CIS: Attagene CIS-FACTORIAL HepG2 Assay for human cAMP Responsive Element (CRE) binding protein 3 (AID 2282926). The following applies: HepG2 CRE cis-reporter, Attagene multiplexed mRNA; actives raise or lower the signal. Here is the method:
ATG_CIS is a cell-based, multiplexed-readout assay that uses HepG2, a human liver cell line, with measurements taken at 24 hours after chemical dosing in a 24-well plate.ATG_CRE_CIS is one of 52 assay component(s) measured or calculated from the ATG_CIS assay. It is designed to make measurements of mRNA induction, a form of inducible reporter, as detected with fluorescence intensity signals by Reverse transcription polymerase chain reaction (RT-PCR) and Capillary electrophoresis technology.Data from the assay component ATG_CRE_CIS was analyzed into 1 assay endpoint. This assay endpoint, ATG_CRE_CIS, was analyzed with bidirectional fitting relative to DMSO as the negative control and baseline of activity. Using a type of inducible reporter, measures of mRNA for gain or loss-of-signal activity can be used to understand the reporter gene at the transcription factor-level as they relate to the gene CREB3. Furthermore, this assay endpoint can be referred to as a primary readout, because this assay has produced multiple assay endpoints where this one serves a reporter gene function. To generalize the intended target to other relatable targets, this assay endpoint is annotated to the dna binding intended target family, where the subfamily is basic leucine zipper.
Human liver HepG2 cells are transiently transfected with multiple reporter transcription units (MRTUs) in 6-well plates using FuGene 6 reagent (Roche; 3 ml FuGene/1 mg DNA). The MRTU constructs are regulated by a cis-regulating element (promoter). […] A major difference between the CIS and TRANS system is that in CIS activities of endogenous TFs are measured, whereas the TRANS assay evaluates changes in activities of exogenous, chimeric NR-Gal4 proteins. […] At the end of 24 hour incubation, total RNA was isolated using TriZol reagent (Invitrogen). The isolated RNA is then reverse-transcribed using oligo(dT) primer and Mo-MLV reverse transcriptase (Invitrogen) with DNAse I (Ambion) treatment for 30 min. The one-tenth of the produced cDNA was amplified by PCR using Taq DNA polymerase (Invitrogen) and two reporter sequence-specific primers. The PCR products were fluorescently labeled by primer extension with 6-arboxyfluorescein (6-FAM) 5'-labeled reporter sequence-specific primer (2 min at 95 C, 20 s at 68 C and 10 min at 72 C) and these products were digested with 5U of HpaI (New England Biolabs) for 2h at 37 C. The fragments were purified using Qiaquick PCR columns (Qiagen), analyzed on an ABI 3130xL genetic analyzer (Applied Biosystems) with peak positions identified by using a set of X-rhodamine (ROX)-labeled MapMarker1000 molecular weight standards (BioVentures). The raw capillary electrophoresis data was processed using Attagraph software (Attagene).
Turning to `CCOC(=O)C1OC1c1ccccc1` (stereo not given), the outcome was inactive.

Regarding `CC(=O)Nc1ccc(C(=O)CCl)cc1`, the AC50 is 7.97 µM (active). In the case of `Cc1ncc[nH]1`, the outcome was inactive.

Take `N[C@@H](Cc1cc(I)c(Oc2cc(I)c(O)c(I)c2)c(I)c1)C(=O)O`: the outcome was inactive. Regarding `CCCOC(=O)c1c(Cl)c(Cl)c(Cl)c(Cl)c1C(=O)OCCC`, the AC50 is 171 µM (active).

`CC=Cc1ccc(OC)c(OC)c1`: the call was inactive.

On to `CC(C)(N=C=O)c1cccc(C(C)(C)N=C=O)c1`, for which the result was inactive.

As to `CCCCCCCCCCCCCC(=O)OCC(O)CO` (stereo not given), the molecule was classed as inactive. Take `O=C(O)CNc1ccccc1`: the call was inactive. As for `CCCCCC(C=O)=Cc1ccccc1`, the molecule was called inactive.

In the case of `Oc1ccc2cc(SSc3ccc4cc(O)ccc4c3)ccc2c1`, the half-maximal activity concentration (AC50) is 62 µM (active). For `CCCCCCCC/C=C\CCCCCCCC(=O)OCC`, the outcome was inactive.

`CC1C2CC(CC2C2CCCC(O)C2)C1(C)C` (stereo not given): the result was inactive. For `CCc1ccc(O)cc1`, the outcome was inactive. `CN(C)c1ccncc1`: the molecule was classed as inactive. With `[O-]n1ccccc1=S.[O-]n1ccccc1=S.[Zn+2]`, the result was inactive. On the same count and under the same terms, with `C[Si](C)(C)O[Si](C)(C)C` the entry was “inactive”; with `CCCCCC(=O)CC`, “inactive”; with `O=Cc1ccccc1S(=O)(=O)O`, “inactive”. For `CCC(=O)OCCOc1ccccc1`, the molecule was classed as inactive. `O=C1OC(=O)c2c(Br)c(Br)c(Br)c(Br)c21`: the result was inactive. With `O=C(Nc1ccc([N+](=O)[O-])cc1)Nc1ccc([N+](=O)[O-])cc1` (tested in a mixture with another compound), the call was inactive. With `CC1=CC[C@@]23C[C@@H]1C(C)(C)[C@@H]2CC[C@H]3C`, the molecule was classed as inactive. `[Cl][Au]([Cl])[Cl]`: the molecule was called inactive.

For `COc1ccc(OC)c(N=Nc2c(O)ccc3ccccc23)c1`, the result was inactive.

Take `c1ccc(CN(Cc2ccccc2)Cc2ccccc2)cc1`: the molecule was classed as inactive. Regarding `CC(=O)CC(=O)Nc1ccccc1`, the result was inactive. On to `CCCCCCC(O)CCCCCCCCCCC(=O)O` (stereo not given), for which the outcome was inactive. Still for that read-out and setting: with `Nc1ccn([C@H]2CS[C@@H](CO)O2)c(=O)n1` the entry was “inactive”. On the same count and under the same terms, to `O=C1CCCC=CCCCCCCCCCC1` belongs “inactive”; to `OCCCCC(O)CO` (stereo not given), “inactive”. With `CCCCCCCCCC(=O)OC`, the molecule was called inactive.

`CCCCCCOCCOCCO`: the molecule was classed as inactive. In the case of `C[Si]1(C)O[Si](C)(C)O[Si](C)(C)O1`, the molecule was classed as inactive.

For `CCO/C=C1\N=C(c2ccccc2)OC1=O`, the outcome was inactive. Turning to `CCc1cc(Cc2cc(CC)cc(C(C)(C)C)c2O)c(O)c(C(C)(C)C)c1`, the AC50 is 19.1 µM (active).

For `O=C1OC[C@H](Cc2cccc(O)c2)[C@H]1Cc1cccc(O)c1`, the call was inactive.

With `N#Cc1ccc(CC(=O)c2cccc(C(F)(F)F)c2)cc1`, the outcome was inactive. `C=C(C#N)C(=O)OCC`: the call was inactive. `CN(C)CCOC(C)(c1ccccc1)c1ccccn1` (stereo not given): the call was inactive.
